According to PubChem BioAssay (NCI):
The panel holds about 83,000 compounds, 20% with a hit somewhere; the sample as a whole holds those more often.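 Treatment: one concentration, 48 hours, 96-well format. Scoring: percent growth, with anything below 10 considered active.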 Active and inactive are the calls of the source.

Experiments:
Experiment in all cases: NCI-60 one-dose screen, 48 h (100 = growth as untreated, 0 = no growth, -100 = all killed)
Conditions in all cases: 10 µM unless noted
NCI-H23 lung = system: NCI-H23 lung
NCI-H226 lung = system: NCI-H226 lung
NCI-H322M lung = system: NCI-H322M lung
HOP-62 NSCLC = system: HOP-62 NSCLC
NCI-H460 lung = system: NCI-H460 lung
NCI-H522 lung = system: NCI-H522 lung
A549/ATCC NSCLC = system: A549/ATCC NSCLC
786-0 renal = system: 786-0 renal
COLO 205 colon = system: COLO 205 colon
DU-145 prostate = system: DU-145 prostate
K-562 leukemia = system: K-562 leukemia
MALME-3M melanoma = system: MALME-3M melanoma
MDA-MB-231 breast = system: MDA-MB-231 breast
RXF 393 renal = system: RXF 393 renal
SF-268 CNS = system: SF-268 CNS
SF-295 CNS = system: SF-295 CNS
SF-539 CNS = system: SF-539 CNS
UACC-257 melanoma = system: UACC-257 melanoma
M14 melanoma = system: M14 melanoma

Measured: growth

Cc1ccc(Nc2cccc3ccccc23)cc1
inactive: NCI-H23 lung 83.6% | NCI-H226 lung 90.1% | NCI-H322M lung 82.8% | HOP-62 NSCLC 91.9% | NCI-H460 lung 103% | NCI-H522 lung 68.4% | A549/ATCC NSCLC 90.5% | 786-0 renal 88.9% | COLO 205 colon 101% | DU-145 prostate 109% | K-562 leukemia 63% | MALME-3M melanoma 94.2% | MDA-MB-231 breast 88.5% | RXF 393 renal 91.2% | SF-268 CNS 92.4% | SF-295 CNS 112% | SF-539 CNS 99.8% | UACC-257 melanoma 86.4% | M14 melanoma 89.6%

COc1cc(NCCC2CCCCN2)c2ncccc2c1OC (centres undefined)
active: NCI-H522 lung -7.89%
inactive: NCI-H23 lung 49.1% | NCI-H226 lung 117% | NCI-H322M lung 116% | HOP-62 NSCLC 102% | NCI-H460 lung 80.3% | A549/ATCC NSCLC 82.1% | 786-0 renal 90.1% | COLO 205 colon 78.1% | DU-145 prostate 87.5% | K-562 leukemia 64.7% | MALME-3M melanoma 134% | MDA-MB-231 breast 74.2% | RXF 393 renal 111% | SF-268 CNS 92.9% | SF-295 CNS 110% | SF-539 CNS 92% | UACC-257 melanoma 66.3% | M14 melanoma 92.1%

O=C(O)CSc1ccc(NCc2oc(CO)cc(=O)c2O)cc1
inactive: NCI-H23 lung 99.9% | NCI-H226 lung 94.8% | NCI-H322M lung 110% | HOP-62 NSCLC 105% | NCI-H460 lung 110% | NCI-H522 lung 89.3% | A549/ATCC NSCLC 103% | 786-0 renal 96.6% | COLO 205 colon 106% | DU-145 prostate 110% | K-562 leukemia 89% | MALME-3M melanoma 99.6% | MDA-MB-231 breast 97.2% | RXF 393 renal 110% | SF-268 CNS 107% | SF-295 CNS 106% | SF-539 CNS 92.2% | UACC-257 melanoma 105% | M14 melanoma 74.6%

CS(=O)(=O)c1ccc(C(=O)N/N=C/c2ccccc2Cl)cc1
inactive: NCI-H23 lung 94.8% | NCI-H226 lung 97.4% | NCI-H322M lung 99.2% | HOP-62 NSCLC 87.3% | NCI-H460 lung 101% | NCI-H522 lung 96.4% | A549/ATCC NSCLC 78.4% | 786-0 renal 97.2% | COLO 205 colon 90.9% | DU-145 prostate 98.8% | K-562 leukemia 67.5% | MALME-3M melanoma 100% | MDA-MB-231 breast 93.6% | RXF 393 renal 117% | SF-268 CNS 100% | SF-295 CNS 103% | SF-539 CNS 101% | UACC-257 melanoma 64.5% | M14 melanoma 91.9%

CN1C(=O)N(C)C2C1NN=c1s/c(=C\c3ccc(C(F)(F)F)cc3)c(=O)n12 (centres undefined)
inactive: NCI-H23 lung 39.5% | NCI-H226 lung 43.2% | NCI-H322M lung 32.4% | HOP-62 NSCLC 31.9% | NCI-H460 lung 11.7% | A549/ATCC NSCLC 31.9% | 786-0 renal 25.5% | K-562 leukemia 10.6% | MALME-3M melanoma 56% | MDA-MB-231 breast 60.4% | SF-268 CNS 45.1% | SF-295 CNS 10.4% | UACC-257 melanoma 44.6% | M14 melanoma 16%
active: NCI-H522 lung 2.74% | COLO 205 colon -0.525% | DU-145 prostate 9.33% | RXF 393 renal -3.65% | SF-539 CNS 3.31%

Cc1ccc(NC(=O)c2cc(NCc3cc(O)ccc3O)ccc2O)cc1
active: NCI-H522 lung -27.5%
inactive: NCI-H23 lung 92.9% | NCI-H226 lung 95.4% | NCI-H322M lung 101% | HOP-62 NSCLC 97.9% | NCI-H460 lung 102% | A549/ATCC NSCLC 80.5% | 786-0 renal 101% | COLO 205 colon 105% | DU-145 prostate 106% | K-562 leukemia 70.9% | MALME-3M melanoma 97.9% | MDA-MB-231 breast 78.5% | RXF 393 renal 87.5% | SF-268 CNS 83.5% | SF-295 CNS 116% | SF-539 CNS 84.3% | UACC-257 melanoma 78.9% | M14 melanoma 107%

O=C1SCN(Cc2ccccc2)CN1Cc1ccccc1
inactive: NCI-H23 lung 91.2% | NCI-H226 lung 96.2% | NCI-H322M lung 95.3% | HOP-62 NSCLC 102% | NCI-H460 lung 107% | NCI-H522 lung 26.3% | A549/ATCC NSCLC 99.1% | 786-0 renal 114% | COLO 205 colon 116% | DU-145 prostate 95.4% | K-562 leukemia 46.3% | MALME-3M melanoma 101% | MDA-MB-231 breast 86.9% | RXF 393 renal 108% | SF-268 CNS 96.2% | SF-295 CNS 110% | SF-539 CNS 104% | UACC-257 melanoma 70.9% | M14 melanoma 99.1%

CCOC(=O)C#Cc1c(C(=O)OCC)nnn1[C@@H]1O[C@H](COC(C)=O)[C@@H](OC(C)=O)[C@H]1OC(C)=O
inactive: NCI-H23 lung 93.4% | NCI-H226 lung 92.2% | NCI-H322M lung 101% | HOP-62 NSCLC 109% | NCI-H460 lung 108% | NCI-H522 lung 50% | A549/ATCC NSCLC 78.3% | 786-0 renal 102% | COLO 205 colon 45.6% | DU-145 prostate 100% | K-562 leukemia 28.5% | MALME-3M melanoma 101% | MDA-MB-231 breast 107% | RXF 393 renal 70.2% | SF-268 CNS 97.8% | SF-295 CNS 103% | SF-539 CNS 101% | UACC-257 melanoma 64.3% | M14 melanoma 92.1%

COc1cc(C)c(Cl)cc1C1=NN(c2ccc(S(N)(=O)=O)cc2)C(/C=C/c2ccccc2)C1 (centres undefined)
inactive: NCI-H23 lung 50.5% | NCI-H226 lung 31.9% | NCI-H322M lung 107% | HOP-62 NSCLC 59.7% | NCI-H460 lung 26.8% | NCI-H522 lung 27% | A549/ATCC NSCLC 34% | 786-0 renal 63.4% | COLO 205 colon 38.3% | DU-145 prostate 82.6% | K-562 leukemia 23.1% | MALME-3M melanoma 85.6% | MDA-MB-231 breast 88.4% | RXF 393 renal 58% | SF-268 CNS 70.2% | SF-295 CNS 63.7% | SF-539 CNS 103% | UACC-257 melanoma 83.4% | M14 melanoma 72.2%

C=CCCCCOc1cccc(/C=C2\N=C3SCCCN3C2=O)c1
inactive: NCI-H23 lung 102% | NCI-H226 lung 94.3% | NCI-H322M lung 84.6% | HOP-62 NSCLC 94.5% | NCI-H460 lung 103% | NCI-H522 lung 83.3% | A549/ATCC NSCLC 93.2% | 786-0 renal 95% | COLO 205 colon 101% | DU-145 prostate 108% | K-562 leukemia 91.5% | MALME-3M melanoma 115% | MDA-MB-231 breast 88.6% | RXF 393 renal 114% | SF-268 CNS 110% | SF-295 CNS 96% | SF-539 CNS 104% | UACC-257 melanoma 112% | M14 melanoma 103%

COc1ccc(C(=O)O)cc1.[Ag]
inactive: NCI-H23 lung 103% | NCI-H226 lung 101% | NCI-H322M lung 102% | HOP-62 NSCLC 113% | NCI-H460 lung 87.1% | NCI-H522 lung 11.8% | A549/ATCC NSCLC 93.4% | 786-0 renal 107% | COLO 205 colon 61.8% | DU-145 prostate 106% | MDA-MB-231 breast 103% | RXF 393 renal 100% | SF-268 CNS 97% | SF-295 CNS 114% | SF-539 CNS 94.9% | UACC-257 melanoma 94.9% | M14 melanoma 106%
active: K-562 leukemia -27.4% | MALME-3M melanoma -51.3%

COc1cc(/C=C/c2cc(/C=C/c3ccc(O)c(OC)c3)n(C(=O)Nc3ccc(F)c(Cl)c3)n2)ccc1O
inactive: NCI-H322M lung 12.6% | NCI-H522 lung 10.9% | MDA-MB-231 breast 12.2%
active: NCI-H23 lung -12.9% | NCI-H226 lung -4.32% | HOP-62 NSCLC -7.78% | NCI-H460 lung 4.43% | A549/ATCC NSCLC 5.9% | 786-0 renal -32.9% | COLO 205 colon -59.4% | DU-145 prostate -11.8% | K-562 leukemia -3.9% | MALME-3M melanoma -16.8% | RXF 393 renal -57.6% | SF-268 CNS 6.57% | SF-295 CNS -55.3% | SF-539 CNS -16.6% | UACC-257 melanoma -15.9% | M14 melanoma -21.9%

CCOc1cc(/C=N\NC(=O)C[N+](C)(C)C)ccc1O
inactive: NCI-H23 lung 104% | NCI-H226 lung 97.5% | NCI-H322M lung 123% | HOP-62 NSCLC 115% | NCI-H460 lung 114% | NCI-H522 lung 104% | A549/ATCC NSCLC 105% | 786-0 renal 113% | COLO 205 colon 119% | DU-145 prostate 116% | K-562 leukemia 73.4% | MALME-3M melanoma 115% | MDA-MB-231 breast 127% | RXF 393 renal 120% | SF-268 CNS 109% | SF-295 CNS 111% | SF-539 CNS 120% | UACC-257 melanoma 112% | M14 melanoma 118%

COc1ccc2[nH]cc(C3(c4c[nH]c5ccc(OC)cc45)C(=O)Nc4ccc(Cl)cc43)c2c1
inactive: NCI-H23 lung 80.3% | NCI-H226 lung 108% | NCI-H322M lung 85.5% | HOP-62 NSCLC 85.2% | NCI-H522 lung 65.7% | A549/ATCC NSCLC 63.6% | 786-0 renal 74.1% | COLO 205 colon 69.2% | DU-145 prostate 66.9% | MALME-3M melanoma 78.9% | MDA-MB-231 breast 82.4% | RXF 393 renal 94.5% | SF-268 CNS 40.8% | SF-295 CNS 59.6% | SF-539 CNS 74.8% | UACC-257 melanoma 86.5% | M14 melanoma 73.8%
active: NCI-H460 lung 6.57% | K-562 leukemia 6.2%

O=[N+]([O-])c1ccc(N=Nc2c(NNc3ccc([N+](=O)[O-])cn3)cc(S(=O)(=O)O)c3ccccc23)nc1
inactive: NCI-H23 lung 81.2% | NCI-H226 lung 95.8% | NCI-H322M lung 60.8% | HOP-62 NSCLC 85.5% | NCI-H460 lung 63.7% | NCI-H522 lung 84.9% | A549/ATCC NSCLC 89.2% | 786-0 renal 109% | COLO 205 colon 106% | DU-145 prostate 74.9% | K-562 leukemia 94.3% | MALME-3M melanoma 129% | MDA-MB-231 breast 57% | RXF 393 renal 120% | SF-268 CNS 63.9% | SF-295 CNS 114% | SF-539 CNS 89.3% | UACC-257 melanoma 101% | M14 melanoma 60.6%

CCCCc1nc(Cl)c(C2CC(c3ccc(S(N)(=O)=O)cc3)=NN2c2cc(Cl)cc(Cl)c2)[nH]1 (centres undefined)
inactive: NCI-H23 lung 51.9% | NCI-H226 lung 39% | NCI-H322M lung 77.7% | HOP-62 NSCLC 61.8% | NCI-H460 lung 13.9% | NCI-H522 lung 22.7% | A549/ATCC NSCLC 36.5% | 786-0 renal 53.6% | COLO 205 colon 32.2% | DU-145 prostate 70.8% | K-562 leukemia 16% | MALME-3M melanoma 65.3% | MDA-MB-231 breast 35.2% | RXF 393 renal 48.4% | SF-268 CNS 49.4% | SF-295 CNS 50.3% | SF-539 CNS 91.4% | UACC-257 melanoma 55.4% | M14 melanoma 18.7%
